Only a selection was taken, and hits are over-represented in it overall.
Methyltransferases – Primary Screen for Target Class Profiling of Small Molecule Inhibitors of Methyltransferases; purified enzyme, MTase-Glo SAH luminescence; stronger effect = lower value; calls only at 40 µM; 25,000 tested, 3.9% active; call rule not given here
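Each enzyme was assayed with SAM and its substrate. SAH formation detected by MTase-Glo luminescence; single-point 40 uM screen[…].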
MTase-Glo ctr – Counterscreen for Target Class Profiling of Small Molecule Inhibitors of Methyltransferases; shares compounds with Methyltransferases; Potency, µM (top dose mostly 57.3 µM), inactives show top-dose activity change, negative = inhibition, hits mostly inhibitors; MTase-Glo coupled enzymes, SAH conversion luminescence, no MTase; 180 tested, 6% active; AID 1745851, 2022; active = well fitted inhibition curve with a large enough effect; inconclusive = small, poorly fitted or top-dose-only effect; also: potency is read from the fitted curve at half-maximal effect
Starred values were filed as active, the others as inactive; i = inactive; ? = inconclusive; + = active, no number; [ ] = remark or other dose. % is scaled to controls: 0 for no effect and ±100 for the full control effect.

SMILES	Methyltransferases	others
CN1CCc2c(n(Cc3ccc(C(=O)NO)cc3)c3ccccc23)C1	+
CC(C)Oc1ccc(CNC(=O)CNC(=O)C2(C)Cn3c(cc4ccccc43)C(=O)N2C)cc1 (stereo not drawn)	i
Cc1cc(C)c(NC(=O)c2ncn3c2C(=O)N(C2CC2)C(C)(C(=O)NCc2ccc(F)cc2)C3)c(C)c1 (stereo not drawn)	i
Cc1cc(C)cc(NS(=O)(=O)c2ccc3[nH]c4c(c3c2)CCCC4)c1	i
CC(C)OCCCN1C(=O)c2cc(-c3ccccc3)nn2CC1(C)C(=O)NCc1ccccc1 (stereo not drawn)	i
CC1(C(=O)NC2CCCCCC2)Cn2nc(-c3cccs3)cc2C(=O)N1c1ccccc1F (stereo not drawn)	i
Cc1ccc(N2C(=O)c3nc4ccccc4n3CC2(C)C(=O)NC2CCCCCC2)cc1 (stereo not drawn)	i
C=Cc1ccc(Cn2nc3n(CCCOC(C)C)c(=O)c4ccccc4n3c2=O)cc1	i
CCC1Oc2ccc(NS(=O)(=O)c3ccc(Cl)cc3)cc2CN(Cc2ccc(F)cc2)C1=O (stereo not drawn)	+	MTase-Glo ctr=-8%
COc1ccc2cc3n(c2c1)CC(C)(C(=O)NC1CCCCC1)N(Cc1ccc(F)cc1)C3=O (stereo not drawn)	i
O=C(c1ccc2c(=O)nc3c(-c4ccc(F)cc4)n[nH]n3c2c1)N1CCN(c2ccccn2)CC1	i
CC(=O)Nc1cccc(-c2cc3c(cn2)CN(Cc2ccccc2)CCN3)c1	+	MTase-Glo ctr=-2%[85.7 µM]
Cc1cc(F)ccc1NC(=O)c1cc2n(n1)CC(C)(C(=O)NC1CCCCC1)N(C)C2=O (stereo not drawn)	i
CC1(C(=O)NC2CCCC2)Cn2c(cc3ccccc32)C(=O)N1C1CCN(Cc2ccccc2)CC1 (stereo not drawn)	i
CC1(C(=O)NC2CCCC2)Cn2c(cc3ccccc32)C(=O)N1CCCN1CCOCC1 (stereo not drawn)	i
COc1ccc(CN2C(=O)c3cc4ccccc4n3CC2(C)C(=O)NCc2ccccc2)c(OC)c1 (stereo not drawn)	i
COc1ccccc1CN1C(=O)c2nc3ccccc3n2CC1(C)C(=O)NC1CCCCC1 (stereo not drawn)	i
CN(CC(=O)N1CCC(Cc2ccccc2)CC1)S(=O)(=O)c1ccc2[nH]c3c(c2c1)CCCC3	i
O=C(Nc1ccccc1)N1CCC(Cc2cnc3ccccc3c2)CC1	i
CCN1CCN(Cc2ccc(C(=O)Nc3ccc(C)c(Oc4ccc5c(c4)CC(=O)N5)c3)cc2C(F)(F)F)CC1	i
CCCC1c2ccc(C)n2CCN1C(=O)Nc1ccc(F)cc1F (stereo not drawn)	i
c1ccc(CCN2CCNc3cc(NCc4cccnc4)ncc3C2)cc1	+	MTase-Glo ctr=?
O=c1c2ccccc2n2c(=O)n(Cc3ccc(Cl)cc3)nc2n1Cc1ccccc1	i
CN(CCN1CCCCCC1)C(=O)c1cc(COc2ccccc2)[nH]n1	i
CC1(C(=O)NC2CCCCCC2)Cc2ccccc2C(=O)N1C1CCCCCC1 (stereo not drawn)	i
SMILES	Methyltransferases	others
O=C(CCc1nnc2n(Cc3ccc(F)cc3)c(=O)c3ccccc3n12)N1CCN(c2ccc(F)cc2)CC1	i
CCCN1C(=O)c2c(C(=O)Nc3cccc(Cl)c3C)ncn2CC1(C)C(=O)NCc1ccc(C)cc1 (stereo not drawn)	i
O=C(c1ccc(C(F)(F)F)cc1)N1CCCC(C(=O)N2CCC(c3nc4ccncc4[nH]3)CC2)C1 (stereo not drawn)	+	MTase-Glo ctr=2%
Cc1ccc(NC(=O)Cn2nc3n(C)c(=O)c4ccc(C(=O)NC5CCCCC5)cc4n3c2=O)cc1	i
C[C@@H]1O[C@@H](O[C@H]2[C@H](O)[C@@H](O)[C@H](OC[C@H]3O[C@@H](OC(=O)[C@]45CCC(C)(C)C[C@H]4C4=CCC6[C@@]7(C)C[C@H](O)[C@H](O[C@@H]8O[C@H](CO)[C@@H](O)[C@H](O)[C@H]8O)[C@@](C)(C(=O)O)C7CC[C@@]6(C)[C@]4(C)CC5)[C@H](O[C@@H]4O[C@H](CO)[C@@H](O)[C@H](O)[C@H]4O)[C@@H](O)[C@@H]3O)O[C@@H]2CO)[C@H](O)[C@H](O)[C@H]1O (stereo partly drawn)	i
O=C(Cn1nc2n(Cc3ccccc3)c(=O)c3ccccc3n2c1=O)Nc1ccccc1F	i
CC(C)n1c(=O)c2ccc(C(=O)NC3CCCC3)cc2n2c(=O)n(Cc3cccc(F)c3)nc12	i
CC(=O)NC1CC2(CCN(Cc3ccc(O)cc3)CC2)c2ccccc21 (stereo not drawn)	+	MTase-Glo ctr=2%
CNc1nccnc1-c1cccc(CN2CCOCC2)c1	i
CN(CCc1nc2ccc(Cl)cc2[nH]1)c1cc(C2CC(O)C2)nc(N)n1 (stereo not drawn)	+	MTase-Glo ctr=-4%
CCCN1C(=O)c2c(C(=O)NCc3ccc(OC(C)C)cc3)ncn2CC1(C)C(=O)NC1CCCC1 (stereo not drawn)	i
Cc1ccc(NS(=O)(=O)c2ccc3[nH]c(=O)[nH]c3c2)cc1F	i
c1ccc(CN2CCNc3cnc(Nc4ccc(N5CCOCC5)cc4)cc3C2)cc1	+	MTase-Glo ctr=3%[85.7 µM]
O=C(CCCn1nc(-c2ccccc2)c2ccccc21)N1CCN(c2ccccc2)CC1	i
CCc1ccc(CNC(=O)Cn2ccc3cc(S(=O)(=O)N4CCC(C)CC4)ccc32)cc1	i
CCn1cc(CN2CCCC23CCN(c2cc(C)nc4ccccc24)CC3)c(C)n1	+	MTase-Glo ctr=0%
